Laboratory results as given in PubChem BioAssay AID1159580 (chemical genetic matrix, 2015).
“And” between values parts separate entries of the source, which are not always exact repeats. Equal entries are not always repeated. Hit rate of the full screen: of about 5,500 compounds, about 2,000 (36%) were called active. Inconclusive results (about 18%) are left out. Cut-off read from the data, not from the text of the source: active = normalized growth mostly below about 0.91 (no sharp cut-off); inconclusive = no clear call, values can overlap the other calls; inactive = mostly above about 0.92. This is one part of the list.

Assay: chemical genetic growth profiling, strain panel (AID 1159580);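 note: tested at 20 µM; growth read once vehicle control cultures reached saturation at 30 °C; 1 = growth at the plate median or of vehicle wells; lower values mean less growth of the strain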
Settings: S. cerevisiae deletion strains, growth OD

Measured: normalized growth

COc1ccc(CC(=O)c2ccc(O)cc2O)cc1
active: locus YDL192W, strain arf1, hits give low values 0.865 | locus YDR137W, strain rgp1, hits give low values 0.733 | locus YDR195W, strain ref2 1.19 [resistant] | locus YDR318W, strain mcm21, hits give low values 0.912 | locus YDR392W, strain spt3, hits give low values 0.455 | locus YER155C, strain BEM2 (second series), hits give low values 0.768 | locus YGL086W, strain mad1, hits give low values 0.928
inactive: locus YAL021C, strain ccr4, hits give low values 0.998 | locus YAL026C, strain drs2, hits give low values 0.954 | locus YAL030W, strain snc1, hits give low values 0.985 | locus YBL061C, strain skt5, hits give low values 0.986 | locus YBR009C, strain hhf1, hits give low values 0.937 | locus YBR021W, strain FUR4, hits give low values 0.894 | locus YBR023C, strain chs3, hits give low values 0.958 | locus YBR171W, strain sec66, hits give low values 0.973 | locus YBR229C, strain ROT2, hits give low values 0.969 | locus YBR231C, strain swc5, hits give low values 0.989 | locus YBR279W, strain paf1, hits give low values 0.99 | locus YCL011C, strain gbp2, hits give low values 0.973 | locus YCL016C, strain dcc1, hits give low values 0.961 | locus YCL029C, strain bik1, hits give low values 0.953 | locus YCL061C, strain MRC1, hits give low values 0.965 | locus YCL069W, strain vba3, hits give low values 0.982 | locus YCR088W, strain abp1, hits give low values 0.988 | locus YDL005C, strain med2, hits give low values 1.01 | locus YDL035C, strain GPR1, hits give low values 0.94 | locus YDL040C, strain nat1, hits give low values 0.977 | locus YDL074C, strain BRE1, hits give low values 0.848 | locus YDL101C, strain DUN1, hits give low values 0.969 | locus YDL185W, strain tfp1, hits give low values 0.983 | locus YDR001C, strain nth1, hits give low values 0.992 | locus YDR069C, strain doa4, hits give low values 1 | locus YDR101C, strain arx1, hits give low values 0.956 | locus YDR159W, strain sac3, hits give low values 0.96 | locus YDR162C, strain NBP2, hits give low values 0.872 | locus YDR297W, strain sur2, hits give low values 0.988 | locus YDR334W, strain swr1, hits give low values 0.991 | locus YDR335W, strain msn5, hits give low values 0.975 | locus YDR388W, hits give low values 0.963 | locus YDR502C, strain sam2, hits give low values 0.924 | locus YEL003W, strain gim4, hits give low values 0.969 | locus YEL037C, strain rad23, hits give low values 0.997 | locus YEL061C, strain CIN8 (second series), hits give low values 0.994 | locus YER015W, strain faa2, hits give low values 0.971 | locus YER016W, strain bim1, hits give low values 0.996 | locus YER110C, hits give low values 0.975 | locus YER111C, strain swi4, hits give low values 0.998 | locus YER155C, strain BEM2, hits give low values 0.956 | locus YER167W, strain BCK2, hits give low values 0.962 | locus YFR010W, strain ubp6, hits give low values 1.01 | locus YGL078C, strain dbp3, hits give low values 0.983 | locus YGL167C, strain pmr1, hits give low values 0.984 | locus YGL173C, strain kem1, hits give low values 0.979 | locus YGL227W, strain vid30, hits give low values 0.997 | locus YGL240W, strain doc1, hits give low values 0.925 | locus YGL248W, strain PDE1, hits give low values 0.922 | locus YGL253W, strain hxk2, hits give low values 0.982 | locus YGR135W, strain pre9, hits give low values 0.934 | locus YGR252W, strain gcn5, hits give low values 0.841 | locus YHR013C, strain ard1, hits give low values 0.963 | locus YHR027C, strain rpn1, hits give low values 0.987 | locus YHR030C, strain SLT2, hits give low values 0.953 and 0.949 | locus YHR079C, strain IRE1 (second series), hits give low values 0.978 | locus YHR079C, strain IRE1, hits give low values 0.959 | locus YHR094C, strain hxt1, hits give low values 0.982 | locus YHR129C, strain ARP1, hits give low values 0.968 | locus YHR142W, strain chs7, hits give low values 0.925 | locus YHR200W, strain rpn10, hits give low values 0.956 | locus YIL066C, strain RNR3, hits give low values 0.953 | locus YIL073C, strain SPO22, hits give low values 0.866 | locus YIL125W, strain kgd1, hits give low values 1 | locus YIR030C, strain dcg1, hits give low values 0.972 | locus YJL092W, strain hpr5, hits give low values 0.987 | locus YJL095W, strain BCK1 (second series), hits give low values 0.981 | locus YJL095W, strain BCK1, hits give low values 0.812 and 0.951 | locus YJL115W, strain asf1, hits give low values 1.01 | locus YJL129C, strain trk1, hits give low values 0.931 | locus YJL134W, strain LCB3, hits give low values 0.981 | locus YJL154C, strain vps35, hits give low values 0.992 | locus YJL164C, strain tpk1, hits give low values 0.952 | locus YJL166W, strain qcr8, hits give low values 0.944 | locus YJL168C, strain set2, hits give low values 0.972 | locus YJL187C, strain SWE1 (second series), hits give low values 0.958 | locus YJL187C, strain SWE1, hits give low values 0.987 | locus YJR066W, strain TOR1, hits give low values 0.93 | locus YKL009W, strain mrt4, hits give low values 0.956
